sEH inh: soluble epoxide hydrolase (human) inhibition; P34913; recombinant human sEH enzymatic activity assay; inhibition, % at 2 µM; 0.34% of 91,000 active; in the data active = inhibition above about 80%
sEH act: soluble epoxide hydrolase (human) activation. P34913. activation, % at 2 µM. 0.04% of 91,000 active. AID 717. purified human sEH enzymatic activity, activator screen; in the data active = activation above about 37%
CYP2C9 activ: increases human cytochrome P450 2C9 activity. P11712. activation factor at 5 µM. recombinant CYP2C9, luciferin-H conversion, luminescence; stronger effect = higher value; factor 1 = untreated enzyme, 0 = blocked. AID 1024. 1.4% of 96,000 active;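 active = activation factor of 2 or more for CYP2C9 at a 5 µM dose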;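 also: 0 = sulfaphenazole-blocked wells and 1 = vehicle-only wells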
CYP2C19 inhib: inhibitors of human CYP2C19; CYP2C19 Supersomes, luciferin-H EGE luminescence, 30 min; 21% of 96,000 active; P33261; inhibition, % at 5 µM; AID 778;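 active = CYP2C19 inhibition above a set limit at 5 µM in the primary screen, cut at about 50% in these data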;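 also: plate controls were negative control wells for no effect and 2.5 mM tranylcypromine positive control for full effect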
Target sequence (P33261 whole entry, looked up): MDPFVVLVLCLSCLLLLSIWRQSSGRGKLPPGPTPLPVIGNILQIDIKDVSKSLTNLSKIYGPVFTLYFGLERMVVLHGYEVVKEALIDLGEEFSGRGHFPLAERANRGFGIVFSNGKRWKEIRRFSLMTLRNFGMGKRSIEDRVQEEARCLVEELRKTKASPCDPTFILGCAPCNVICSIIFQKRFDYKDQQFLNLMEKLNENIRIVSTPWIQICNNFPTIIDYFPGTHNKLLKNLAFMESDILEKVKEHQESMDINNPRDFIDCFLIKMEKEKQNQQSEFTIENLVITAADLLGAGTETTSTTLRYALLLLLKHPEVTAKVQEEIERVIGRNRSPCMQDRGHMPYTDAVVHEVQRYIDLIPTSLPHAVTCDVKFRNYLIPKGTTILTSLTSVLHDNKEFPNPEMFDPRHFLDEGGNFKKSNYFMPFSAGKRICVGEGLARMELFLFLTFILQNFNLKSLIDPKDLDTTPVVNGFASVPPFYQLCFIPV
CYP2C19 activ: increases human CYP2C19 enzyme activity | activation factor at 5 µM | 96,000 tested, under 10 active | AID 1025 | recombinant CYP2C19, luciferin-H EGE luminescence; stronger effect = higher value; 0 = fully inhibited enzyme, 1 = untreated enzyme;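 active = activation factor of at least 2 at 5 µM in the primary screen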;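 also: 0 = wells with 2.5 mM tranylcypromine and 1 = vehicle-only wells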
CYP2C9 inh: human CYP2C9 inhibition. CYP2C9 Supersomes, luciferin-H conversion, luminescence. P11712. AID 777. inhibition, % at 5 µM. 20% of 96,000 active;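 active = blocking of liver enzyme CYP2C9 beyond about 50% at 5 µM, limit read from the data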
Numbers without * were called inactive; / = not tested or not shown. Shown are actives, neighbours in structure and some others; about 27% of the full set was active somewhere.

SMILES	sEH inh	sEH act	CYP2C9 activ	CYP2C19 inhib	CYP2C19 activ	CYP2C9 inh
CCc1ccc(NCCC(=O)c2ccc(Br)cc2)cc1	-2	0	0.5	86*	0.1	50*
N#Cc1c(Sc2ncc(C(F)(F)F)cc2Cl)nsc1C/C=N\OCc1ccccc1Br	-10	7	1.1	10	0.9	-9
O=C(CNC(=O)c1ccco1)NCC(=O)OCc1ccc(Cl)cc1	6	-5	0.5	0	1	47
O=C(C1CCCN(S(=O)(=O)c2cccc3nsnc23)C1)N1CC=C(c2ccccc2)CC1 (configuration not stated)	13	-13	0.3	64*	0.4	69*
O=C1/C(=C/c2cccc(F)c2)CSc2sccc21	-5	2	0.5	26	0.7	54*
COC(=O)c1onc(-c2c(C)cc(C)cc2C)c1C(=O)OC	-17	17	0.9	19	0.8	6
COC(=O)c1ccc(N2C(=O)CC(N(C)Cc3ccccc3)C2=O)cc1 (configuration not stated)	/	/	1.1	6	0.9	-15
COc1cccc(NC(=O)N2CCN(c3cccc(C)c3)C(C)C2)c1 (configuration not stated)	9	-8	1.2	59*	0.4	-16
Cc1ccc(N(C(=O)c2ccccn2)C2(C(=O)NC3CCCC3)CCCCC2)cc1	6	-7	0.1	37	0.6	93*
Cc1ncc([N+](=O)[O-])n1CCOC(=O)c1ccc(Cl)cc1Cl	8	-5	0.8	51*	0.5	22
O=C(Nc1ccn(Cc2c(F)c(F)cc(F)c2F)n1)c1ccc(COc2ccccc2Cl)cc1	-1	1	0.3	32	0.7	66*
O=C1CC(c2ccccc2)Cc2nc(N3CCc4ccccc4C3)ncc21 (configuration not stated)	0	-1	0.4	35	0.6	64*
CCn1cc([N+](=O)[O-])c(C(=O)Nc2ccc(Br)cn2)n1	-1	2	0.7	82*	0.2	28
CCOC(=O)c1[nH]c(C)c(C(=O)O)c1C	-5	5	1.2	-10	1.1	-17
COc1ccc(-n2ncc3c(=O)n(CC(=O)N4c5ccccc5CC4C)cnc32)cc1 (configuration not stated)	11	-7	/	/	/	/
Cc1ccc(-c2ccc(CCC(=O)O)n2-c2ccc(O)cc2)cc1	-3	2	0.8	-3	1	24
Cc1ccccc1OCc1nnc2c3cnn(C)c3ncn12	/	/	1	41	0.6	1
O=C(Nc1nc(-c2cccc([N+](=O)[O-])c2)cs1)C(c1ccccc1)c1ccccc1	1	2	0.3	10	0.9	74*
CC(=O)c1ccc(OCCCC(=O)NCC(c2ccco2)N(C)C)cc1 (configuration not stated)	/	/	0.4	81*	0.2	63*
C/C(N)=C(/C#N)C(=O)CSc1nnc(Nc2ccccc2C)s1	-16	16	0.6	60*	0.4	45
CCCCCn1c(N(C)Cc2ccccc2)nc2c1c(=O)[nH]c(=O)n2C	-9	8	0.8	4	1	18
COc1ccc(C(=O)Nc2ccccc2C(=O)NCc2ccco2)cc1OC	/	/	0.6	20	0.8	36
CCC(c1nnnn1C(C)(C)CC)N(CCCN1CCOCC1)Cc1cc2cccc(C)c2[nH]c1=O (configuration not stated)	3	-4	0.8	16	0.8	18
O=C1/C(=C\c2ccc3ccccc3c2)CCCc2ccccc21	1	-4	/	/	/	/
O=C(OCCOc1ccccc1Cl)c1ccc(-n2cnnn2)cc1	-3	3	0.5	47	0.5	46
SMILES	sEH inh	sEH act	CYP2C9 activ	CYP2C19 inhib	CYP2C19 activ	CYP2C9 inh
CCOC(=O)N1CCN(C(=O)C(CC)n2nc(C)c3sc4ccccc4c3c2=O)CC1 (configuration not stated)	-20	18	0.4	9	0.9	58*
CC(C)Oc1ccc(N2CC(C(=O)OCC(=O)NCc3ccccc3)CC2=O)cc1 (configuration not stated)	10	-8	0.9	-9	1.1	15
C=CCNC(=O)c1onc(CSc2ccccc2C)c1C(=O)O	-5	11	0.5	4	1	46
CCOC(=O)CSC1=C(C#N)C(c2ccco2)C(C(=O)Nc2cccc(C(F)(F)F)c2)=C(C)N1 (configuration not stated)	-4	10	0.2	78*	0.2	82*
Cc1nc(N)sc1-c1csc(Nc2ccccc2)n1	10	-6	0.2	85*	0.2	83*
CC(C)(C)c1cc(C(F)(F)F)nc(SCCCNC(=O)c2ccco2)n1	0	0	0.1	92*	0.1	88*
CCCOC(=O)c1ccc(NC(=O)Oc2ccccc2)cc1	-5	5	1	5	1	2
O=C1OCCC1Sc1nnc(-c2ccc(O)cc2)o1 (configuration not stated)	2	-3	1.2	42	0.6	-18
Cc1ccc(CCNC(=O)CCNS(=O)(=O)c2ccc3c(c2)oc(=O)n3C)cc1	/	/	1	58*	0.4	0
CCCCn1c(SCC(=O)NCc2ccco2)nc2cc(S(N)(=O)=O)ccc21	0	0	0.3	56*	0.4	68*
Cc1ccc(OCC(=O)Nn2c(C)nc3ccccc3c2=O)c(C(C)C)c1	-6	6	0	4	1	98*
Cc1ccc(C(=O)Nc2ccon2)cc1S(=O)(=O)N1CCCC1	5	-4	1	58*	0.4	4
CN(CC(=O)Nc1ccc(F)c(F)c1)S(=O)(=O)c1cccc2nsnc12	-2	2	0.3	39	0.6	70*
Cn1c(=O)cc(SCC(=O)NCCN2CCN(c3ccccc3F)CC2)c2cc(Cl)ccc21	20	-21	1.1	33	0.7	-14
Cc1ccccc1NC(=O)C(=O)NCc1ccccn1	-1	0	1	89*	0.1	-1
Cc1c(SCCO)c(=O)[nH]c2cc3c(cc12)OCO3	12	-11	1	3	1	2
Cc1nc(N)c(C#N)c(-c2ccccc2)c1C	-14	14	0.8	17	0.8	22
O=C(NCCN1C(=O)C2C3C=CC(C3)C2C1=O)Nc1ccc(Br)cc1 (configuration not stated)	/	/	0.4	94*	0.1	55*
Cc1oc2c(CN3CCOCC3)c(O)ccc2c(=O)c1-c1ccc(Br)cc1	-8	6	0.5	26	0.7	54*
COc1cc2c(cc1OC)C1(Nc3c-2c(-c2ccccc2)nn3-c2ccccc2)C(=O)Nc2ccccc21 (configuration not stated)	-6	3	0.4	3	1	60*
COc1ccccc1C1=Nn2c(nnc2C2CCCCC2)SC1	2	-2	0.7	39	0.6	33
COc1ccccc1OCc1ccc(C(=O)N(C)C)o1	-14	16	1	20	0.8	4
CCS(=O)(=O)c1ccc(C(=O)Nc2cccc(Cl)c2)c(Cl)c1Cl	-19	16	1.3	0	1	-30

Screening results (PubChem)
